# Results taken from PubChem BioAssay AID651610 (Broad Institute, 2012).
# The campaign covered roughly 360,000 compounds. About 3,900 (1.1%) were called active. This excerpt belongs to a sample that is enriched for actives. A number with no mark means an inactive call.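 Rule for the calls: active = mean replicate inhibition score of at least 50 and every replicate individually at or above 50; inconclusive = only one of the two criteria met; inactive = mean below 50 and not all replicates reaching 50.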
# Assay: inhibitors of HIV-1 Env-driven cell-cell fusion, primary screen, HeLa-JRFL effector, CEM21 target cells, luciferase (AID 651610);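 note: 0% = plate neutral controls and 100% = maraviroc near 300 nM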
# Conditions: stronger effect = higher value; at 16.7 µM unless noted
row,SMILES,inhibition
1,C[C@@H]1CN([C@H](C)CO)C(=O)Cc2cc(NC(=O)Cc3ccccc3)ccc2O[C@H]1CN(C)S(=O)(=O)c1cccs1,25.8%
2,Cc1ccccc1C1CC(c2cccs2)=NN1S(C)(=O)=O (centres undefined),-91.6% [at 12.3 µM]
3,CCOC(=O)c1c(NC(=O)C2(C)Cc3ccccc3C(=O)O2)sc2c1CCCC2 (centres undefined),14.6% [at 12.3 µM]
4,COc1ccc(NS(=O)(=O)c2ccc(NC(C)=O)cc2)cc1OC,62.4% [at 12.3 µM] (active)
5,Cc1cccc(N(CC(O)CN(C)C)S(=O)(=O)c2ccccc2)c1 (centres undefined),-28.3% [at 12.3 µM]
6,O=C1NC(c2ccccc2)Oc2ccccc21 (centres undefined),-8.85% [at 12.3 µM]
7,Cn1c(-c2sccc2OCc2cccc(C(F)(F)F)c2)n[nH]c1=S,63.4% [at 12.3 µM] (active)
8,C[C@@H]1Cn2cnc(C(=O)Nc3ccc(CNC(=O)OC(C)(C)C)cc3)c2C(=O)N1,58.6% [at 12.3 µM] (active)
9,CNc1nccc(-c2ccc(Cl)cc2)c1C#N,58.1% [at 12.3 µM] (active)
10,CCCNC(=O)C[C@@H]1CC[C@H]2[C@H](COc3ccc(NC(=O)CCC)cc3C(=O)N2C)O1,-1.97%
11,N#Cc1ccccc1-n1c(N)c(C(=O)N2CCCC2)sc1=S,59.1% [at 12.3 µM] (active)
12,Cc1nn(Cc2ccc(F)cc2)c(C)c1NC(=O)c1noc2c1CCc1ccccc1-2,57.4% [at 12.3 µM] (active)
13,CCOc1cc(/C=C(/C#N)c2ccc(Cl)cc2)cc(Cl)c1OCC(=O)O,58% [at 12.3 µM] (active)
14,C[C@@]12C(=O)N(c3cccc(Br)c3)C(=O)N1[C@H](c1ccc(Cl)cc1)[C@@H]1C(=O)N(C3CCCCC3)C(=O)[C@@H]12,-9.25% [at 12.3 µM]
15,CC(C)NC(=O)Nc1ccc2c(c1)C(=O)N([C@H](C)CO)C[C@H](C)[C@@H](CN(C)C(=O)CCCN(C)C)OCCCC[C@@H](C)O2,2.66%
16,O=C(NCC[C@H]1CC[C@@H](NC(=O)C2CC2)[C@H](CO)O1)c1ccc(F)cc1,13.4%
17,COC(=O)[C@H](CC(C)C)NS(=O)(=O)c1c(F)cccc1F,-17.9% [at 12.3 µM]
18,CCCC(=O)Nc1ccc(C(=O)N/N=C/c2ccc[nH]2)cc1,66.2% [at 12.3 µM] (active)
19,C[C@@H]1CN([C@H](C)CO)C(=O)c2cccc(N(C)C)c2O[C@H]1CN(C)S(=O)(=O)c1cn(C)cn1,-2.57%
20,Cc1cc(C)cc(NC(=S)NCCc2c[nH]c3ccccc23)c1,2.48% [at 12.3 µM]
21,C[C@@H]1CN([C@H](C)CO)C(=O)c2cc(NS(=O)(=O)c3ccccc3)ccc2O[C@H]1CN(C)C(=O)Nc1ccc2c(c1)OCO2,-19.2%
22,CCCCNC(=O)C[C@@H]1C[C@@]2(C(=O)OC)CC(C)(C)CC=C2N(Cc2ccco2)C1=O,5.33% [at 12.3 µM]

row,SMILES,inhibition
1,COCC#Cc1cnc2c(c1)C(=O)N([C@@H](C)CO)C[C@@H](C)[C@@H](CN(C)C(=O)Nc1ccccc1OC)O2,2.09%
2,CCOC(=O)[C@@H]1[C@H]2COc3ccc(Br)cc3[C@H]2N2C(=O)N(c3ccc(C)cc3)C(=O)[C@@]12C,-52.6% [at 12.3 µM]
3,Cc1ccc(S(=O)(=O)Nc2ccc3c(c2)C(=O)N([C@H](C)CO)C[C@@H](C)[C@H](CN(C)S(=O)(=O)c2cccs2)OCCCC[C@@H](C)O3)cc1,-10.4%
4,C[C@@H]1CN([C@@H](C)CO)C(=O)c2cc(NS(=O)(=O)c3cccs3)ccc2O[C@H]1CN(C)CC1CCCCC1,-17.2%
5,CN1C(=O)c2cc(NC(=O)Cc3cccs3)ccc2OC[C@@H]2O[C@@H](CC(=O)N[C@@H]3CCN(Cc4ccccc4)C3)CC[C@H]21,-14%
6,CC(C)NC(=O)N[C@@H]1CC[C@H](CC(=O)NCCN2CCCC2)O[C@@H]1CO,20.3%
7,Cc1n[nH]c(=O)c2c1nnn2Cc1ccc(F)cc1,-10.3% [at 12.3 µM]
8,C[C@H]1CCCCO[C@@H](CN(C)S(=O)(=O)c2ccc(Cl)cc2)[C@@H](C)CN([C@@H](C)CO)C(=O)c2cc(NS(=O)(=O)c3cn(C)cn3)ccc2O1,3.67%
9,COc1ccccc1NC(=O)N[C@H]1CC[C@@H](CCn2cc(C3(O)CCCC3)nn2)O[C@@H]1CO,-2.19%
10,COc1ccc(S(=O)(=O)Nc2cccc3c2O[C@H](CN(C)C(=O)NC(C)C)[C@H](C)CN([C@H](C)CO)C3=O)cc1,-9%
11,Cc1cccc(CS(=O)(=O)c2ncc(Cl)c(C(=O)Nc3ccc(F)cc3)n2)c1,-12.3% [at 12.3 µM]
12,COC(=O)C[C@H]1CC[C@H](NC(=O)c2ccccc2)[C@@H](CO)O1,-4.18%
13,CCN(C[C@H]1N[C@@](CC)(C(=O)OC)[C@H]2C(=O)N(Cc3ccccc3)C(=O)[C@@H]12)S(=O)(=O)c1ccccc1,42% [at 12.3 µM]
14,C[C@@H]1CCCCO[C@@H](CN(C)C(=O)C2CCCCC2)[C@H](C)CN([C@H](C)CO)C(=O)c2cc(NC(=O)Cc3ccccc3)ccc2O1,-36.4%
15,CCCN(C)C[C@H]1OCCCC[C@@H](C)Oc2ccc(N(C)C)cc2C(=O)N([C@H](C)CO)C[C@@H]1C,0.797%
16,COc1ccc(CN(C)C[C@@H]2OCCCC[C@@H](C)Oc3ccc(NC(=O)Nc4ccc(C(F)(F)F)cc4)cc3C(=O)N([C@H](C)CO)C[C@H]2C)cc1,40.3%
17,C[C@H](CO)N1C[C@H](C)[C@@H](CN(C)CC2CCOCC2)Oc2ncc(C#Cc3ccc(F)cc3)cc2C1=O,7.54%
18,CCCC#Cc1ccc([C@@H]2[C@@H](C#N)N(C(=O)C3CC3)[C@H]2CO)cc1,-1.11%
19,Cc1noc(C)c1C(=O)NCC1COc2ccccc2O1 (centres undefined),-5.41% [at 12.3 µM]
20,Cc1ccc(C(=O)N/C(=C\c2cccs2)C(=O)NCCc2ccccn2)cc1C,-3.78% [at 12.3 µM]
21,O=C(CSc1nc(O)c(Cc2ccccc2)c(=O)[nH]1)Nc1nc2c(s1)CCCC2,25.1% [at 12.3 µM]
22,C[C@H](CO)N1C[C@H](C)[C@@H](CN(C)C(=O)Nc2ccc(F)cc2)OCCCC[C@H](C)Oc2ccc(NC(=O)c3ccncc3)cc2C1=O,-27.7%
